Bioassay records (PubChem)
HEK293 tox = qHTS of GLP-1 Receptor Inverse Agonists: Cytotox Screen; HEK293 cAMP-luciferase reporter cells, luminescence, 24 h; Potency, µM (top dose mostly 38.3 µM), inactives show at the highest dose activity change, negative = inhibition, hits mostly inhibitors; 0.13% of 410,000 active;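 note: loss of luciferase light is scored as toxicity; % is set by controls: 0 for no effect and ±100 for the full control effect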
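To flag toxic compounds, the library was rerun on cells for 24 hr at 37 deg C and 5% CO2. Viability-linked luminescence was captured 12 min after adding luciferase detection reagent.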
RORgamma inh = qHTS for inhibitors of ROR gamma transcriptional activity; Nuclear receptor ROR-gamma (Mus musculus), P51450; Drosophila S2 Gal4-RORgamma UAS-luciferase reporter, 20 h; Potency, µM (doses to about 53.6 µM), inactives show at the top dose activity change, negative = inhibition, hits mostly inhibitors; 5.4% of 310,000 active; AID 2551, 2010; note: % is set by controls: 0 for no effect and ±100 for the full control effect; nearly all actives have a fitted effect of over 60% in size
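Compounds are pin-transferred onto Drosophila Schneider cells expressing a copper-inducible Gal4–ROR gamma transactivation domain fusion. After 1 hr, copper sulfate is added to 700 uM final; luciferase is read 20 hr later.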
GLP-1R agonist = qHTS of GLP-1 Receptor Agonists | Glucagon-like peptide 1 receptor (Homo sapiens), P43220 | HEK293 GLP-1R CRE-luciferase, luminescence, 4-6 h; cells express a hypersensitive GLP-1R form | Potency, µM (top dose mostly 45.6 µM), inactives show at the highest dose activation, hits mostly activators | 0.007% of 380,000 active | AID 624172, 2012; note: % of control where 0% means no effect
Target sequence (P43220 whole entry, looked up): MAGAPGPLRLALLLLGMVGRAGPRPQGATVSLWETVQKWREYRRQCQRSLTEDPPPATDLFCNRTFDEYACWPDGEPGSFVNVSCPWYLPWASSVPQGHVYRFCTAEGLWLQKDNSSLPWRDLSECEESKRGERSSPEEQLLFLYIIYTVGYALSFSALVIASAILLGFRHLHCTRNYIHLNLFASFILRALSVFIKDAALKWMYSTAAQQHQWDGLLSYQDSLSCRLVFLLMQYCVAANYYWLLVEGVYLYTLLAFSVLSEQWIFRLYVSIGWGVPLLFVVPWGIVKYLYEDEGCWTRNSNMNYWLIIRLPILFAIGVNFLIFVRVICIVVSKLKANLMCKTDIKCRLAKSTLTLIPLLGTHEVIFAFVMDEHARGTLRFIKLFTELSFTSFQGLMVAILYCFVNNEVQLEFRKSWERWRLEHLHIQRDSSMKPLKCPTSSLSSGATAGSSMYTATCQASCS
Gal4-VP16 FLuc = VP16 counterscreen qHTS for inhibitors of ROR gamma transcriptional activity. Drosophila S2 Gal4-VP16 UAS-luciferase, luminescence, 20 h. 3.5% of 310,000 active. Potency, µM (highest dose often 53.6 µM), without a hit: at the top dose activity, negative = inhibition, actives largely listed as inhibitors. AID 2546, 2010;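 note: Gal4-VP16 expression switched on by copper sulfate through the metallothionein promoter; % is set by controls: 0 for no effect and ±100 for the full control effect; nearly all actives have a fitted effect of over 50% in size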
GLP-1R inv ag = qHTS of GLP-1 Receptor Inverse Agonists (Inhibition Mode); Glucagon-like peptide 1 receptor (Homo sapiens), P43220; HEK293 GLP-1R CRE-luciferase, luminescence, 24 h; GLP-1R form is constitutively active; Potency, µM (top dose mostly 38.3 µM), without a hit: top-dose activity change, negative = inhibition, most hits filed as inhibitors; 1.6% of 410,000 active; note: % is set by controls: 0 for no effect and ±100 for the full control effect; nearly all actives have a fitted effect of over 55% in size
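Inverse agonism was detected as reduced cAMP-driven luciferase luminescence after 24 h compound treatment. The cells were HEK293 clones expressing constitutively active human GLP-1R with the reporter. Reporter-only and GPR119 cell lines served as counterscreen controls.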
Numbers without * were called inactive; ! = a repeat was not active; [ ] = dose if it differs, or a comment. Hits are enriched below; roughly 5.9% of the tested compounds scored in any of these assays. Calls come from the whole dose curve; as a rule, active = well fitted curve in the direction sought with a large enough effect; inconclusive = small, poorly fitted or top-dose-only effect, or another doubt; inactive = no such curve, though single readings can be large; an effect the other way counts as inactive or inconclusive. Potency is the fitted concentration of half-maximal effect.

`CCOc1ccccc1CN1CCN(Cc2[nH]c3ccccc3c2C)CC1CCO` (stereo unspecified) gave HEK293 tox -24%, RORgamma inh inconclusive, GLP-1R agonist 3%, Gal4-VP16 FLuc inconclusive and GLP-1R inv ag inconclusive.
`N/C(=N\OC(=O)c1ccc(F)cc1)c1cccc([N+](=O)[O-])c1` gave HEK293 tox -18%, RORgamma inh 2%, GLP-1R agonist -3%, Gal4-VP16 FLuc -11% and GLP-1R inv ag 20%.
O=C(Nc1ccncc1)C1CCCN(S(=O)(=O)c2cccc3cccnc23)C1 (stereo unspecified) was read as HEK293 tox -24%, RORgamma inh -23%, GLP-1R agonist 8%, Gal4-VP16 FLuc -21% and GLP-1R inv ag 1.8µM*.
Screening Cc1ccc(S(=O)(=O)N[C@H]2COC(=O)[C@@H](Cc3ccccc3)NC(=O)[C@@H](C)COC(=O)C/C=C\[C@@H]2C)cc1 returned RORgamma inh 0%[10 µM] and Gal4-VP16 FLuc 4%[10 µM].
Cc1n[nH]c(C)c1CCCCOc1ccccc1F was read as HEK293 tox -6%, RORgamma inh inconclusive, GLP-1R agonist 16%, Gal4-VP16 FLuc inconclusive and GLP-1R inv ag -3%.
For COc1ccc2nc(NC(=O)CSc3ccccc3)sc2c1 the results were HEK293 tox -1%, RORgamma inh 1.6µM*, GLP-1R agonist 15%, Gal4-VP16 FLuc -14% and GLP-1R inv ag inconclusive.
Screening O=C(CCc1ccccc1)Nc1ccccc1[N+](=O)[O-] returned HEK293 tox -3%[1.53 µM], RORgamma inh 27%, GLP-1R agonist 17%, Gal4-VP16 FLuc 41% and GLP-1R inv ag 0%.
For Cc1cc(NC(=O)c2ccc(-c3ccc(Br)cc3)o2)cc(-c2nc3ncccc3o2)c1O the results were HEK293 tox 4%, GLP-1R agonist 0% and GLP-1R inv ag 5%.
Screening Cc1cc(N/N=C/c2ccc(F)cc2)nc(NCc2ccccc2)n1 returned HEK293 tox inconclusive, RORgamma inh 11µM*, GLP-1R agonist 5%, Gal4-VP16 FLuc inconclusive and GLP-1R inv ag inconclusive.
For CC1CCCN(C(=S)Nc2ccc(F)cc2)C1 (stereo unspecified) the results were HEK293 tox 2%, RORgamma inh 8.9µM*, GLP-1R agonist 0%, Gal4-VP16 FLuc 1%[10 µM] and GLP-1R inv ag -29%.
Screening CCCCN1C(=O)C(NC(=O)c2ccc(C(C)(C)C)cc2)(C(F)(F)F)C(C(=O)OC)=C1C (stereo unspecified) returned HEK293 tox 7% and GLP-1R inv ag inconclusive.
For O=C(Nc1nc2ccccc2[nH]1)C1CCCC1 the results were HEK293 tox -8%, RORgamma inh 7.1µM*, GLP-1R agonist 1%, Gal4-VP16 FLuc inconclusive and GLP-1R inv ag -6%.
`O=C(NNC(=O)c1cc(-c2ccc(Cl)cc2Cl)nc2ccccc12)Nc1ccccc1` gave HEK293 tox 9%, RORgamma inh inconclusive, GLP-1R agonist -20%, Gal4-VP16 FLuc 0% and GLP-1R inv ag 2.8µM*.
`COc1cc(OC)c(OC)cc1/C=N/NC(=S)NCC1CCCO1` (stereo unspecified) gave HEK293 tox inconclusive, RORgamma inh 6.3µM*, GLP-1R agonist 25%, Gal4-VP16 FLuc 14µM* and GLP-1R inv ag 12%.
COc1cccc(CN2c3ccccc3-c3nc(SCC(=O)Nc4cccc(C)c4)ncc3S2(=O)=O)c1 was read as HEK293 tox -2%, GLP-1R agonist 0% and GLP-1R inv ag -10%.
Screening C/C(=C\C(=O)c1ccc(C)cc1)Nc1cccc(O)c1 returned HEK293 tox 1%, RORgamma inh 6.3µM*, GLP-1R agonist 13%, Gal4-VP16 FLuc 3.5µM* and GLP-1R inv ag -7%.
For O=C(N/N=C/c1cc(Cl)ccc1O)c1cccnc1 the results were HEK293 tox 126%, RORgamma inh 1.1µM*, GLP-1R agonist 7%, Gal4-VP16 FLuc 0.71µM* and GLP-1R inv ag inconclusive.
Cc1cccc(N2C(=O)C3C4C=CC(CC4)C3C2=O)c1 (stereo unspecified) was read as HEK293 tox 7%, RORgamma inh 0%, GLP-1R agonist 0%, Gal4-VP16 FLuc 3% and GLP-1R inv ag -28%.
`Cc1ccc(Cl)cc1NC(=O)Nc1cccs1` gave HEK293 tox 15%, RORgamma inh 14µM*, GLP-1R agonist 0%, Gal4-VP16 FLuc -13% and GLP-1R inv ag inconclusive.
For CCOC(=O)c1sc(N2N=C(C)C(N=Nc3cccc(C)c3)C2=O)nc1C (stereo unspecified) the results were HEK293 tox -30%, RORgamma inh 11µM*, GLP-1R agonist 5%, Gal4-VP16 FLuc inconclusive and GLP-1R inv ag -4%.
CCC1=C(OC(=O)N(CC)CC)N2C(=O)OC(=NCC3CC3)[C@]2(C)[C@H]2C1=CC[C@H]1C(=O)N(c3ccccc3)C(=O)[C@H]12 was read as RORgamma inh 6% and Gal4-VP16 FLuc -4%.
`CCCCC#Cc1cncc(C(=O)N/N=C/c2cccc(OC)c2)c1` gave HEK293 tox -5%, RORgamma inh 11µM*, GLP-1R agonist 7%, Gal4-VP16 FLuc inconclusive and GLP-1R inv ag inconclusive.
COC(=O)CSc1nnc(-c2sc3cc(OC)ccc3c2Cl)n1C was read as HEK293 tox -4%, RORgamma inh 11µM*, GLP-1R agonist 1%, Gal4-VP16 FLuc -2% and GLP-1R inv ag 1%.
Screening COC(=O)c1ccc2nc(Nc3nc4ccc(F)cc4s3)sc2c1 returned HEK293 tox 58%, RORgamma inh 0.14µM*, GLP-1R agonist -16%, Gal4-VP16 FLuc 3.5µM* and GLP-1R inv ag -82%.
For Cn1c(=O)n(Cc2ccccc2)c2ccccc21 the results were HEK293 tox -20%, RORgamma inh -3%, GLP-1R agonist 17%, Gal4-VP16 FLuc 14% and GLP-1R inv ag 40%.
For Cc1nc(-n2nc(C)c(Cc3ccccc3Cl)c2C)sc1C(=O)Nc1ccccc1F the results were HEK293 tox 4% and GLP-1R inv ag 4%.
Screening CCN(CC)CCCn1c(=S)[nH]c2cc(Cl)ccc2c1=O returned HEK293 tox -34%, RORgamma inh 10µM*, GLP-1R agonist -2%, Gal4-VP16 FLuc -22% and GLP-1R inv ag 0%.
S=c1[nH]nc(COc2ccccc2)n1/N=C/c1ccc(Br)cc1 was read as HEK293 tox -39%, RORgamma inh inconclusive, GLP-1R agonist -5%, Gal4-VP16 FLuc -30% and GLP-1R inv ag -22%.
`Cc1cc(Br)cn2c(Cc3cccc(Cl)c3)c(-c3cccc(Cl)c3)nc12` gave HEK293 tox 4%, GLP-1R agonist 3% and GLP-1R inv ag 10µM*.
